# In the library only some 0.54% were active in any assay of this set; here they are far more common.
# TCR activator = Activators of T cell receptors: qHTS campaign. primary human leukocytes, anti-CD3, IL-2 HTRF, 48 h. Potency, µM (top dose mostly 9.22 µM), for inactives: top-dose activation of IL-2 secretion, actives largely listed as activators. AID 504894, 2011. 330,000 tested, under 10 active; note: % of control where 0% means no effect
#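 Primary human leukocytes were stimulated with a-CD3 beads plus compounds for 48 hr without co-stimulation; secreted IL-2 was quantified by HTRF using a-IL-2-K (europium cryptate) and a-IL-2-d2, excited at 320nm with acceptor emission read at 665nm.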
# BCR signal inh = qHTS Assay to Find Inhibitors of Chronic Active B-Cell Receptor Signaling. Potency, µM (doses to about 46.1 µM), for inactives: top-dose activity change, negative = inhibition, hits mostly inhibitors. ABC-DLBCL IkBa-CBG/CBR reporter, luminescence ratio, 4 h. 0.05% of 340,000 active; active = well fitted inhibition curve with a large enough effect in the signal ratio, with a control signal flat, not every such curve was filed as active; inconclusive = small, poorly fitted or top-dose-only effect, or effect the other way, or a change in a side signal; the % refers to the signal ratio;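 note: potency is the fitted concentration of half-maximal effect; plate controls were basal doxycycline-induced cells for no effect and cells given 10 µM MG132 for full effect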
#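 Compounds up to 46 uM were incubated four hours with TMD8 cells whose green CBG68 luciferase is fused to IkappaBalpha; red CBR luminescence normalised the signal, and concentration-effect curves were fitted to fusion, red and ratio data.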
# Vif-APOBEC3G blk = qHTS for Inhibitors of Vif-A3G Interactions: qHTS; AID 602310, 2012; HeLa A3G-eYFP + Vif (tagged APOBEC3G with the HIV-1 protein that degrades it), YFP fluorescence, overnight; 0.076% of 410,000 active; DNA dC->dU-editing enzyme APOBEC-3G (Homo sapiens), Q9HC16; Potency, µM (highest dose often 46.1 µM), inactives show at the highest dose activity, negative = active, usual class: inhibitors; note: potency is the fitted concentration of half-maximal effect; % is set by controls: 0 for no effect and ±100 for the full control effect; nearly all actives have a fitted effect of over 60% in size
# Target sequence (Q9HC16 whole entry, looked up): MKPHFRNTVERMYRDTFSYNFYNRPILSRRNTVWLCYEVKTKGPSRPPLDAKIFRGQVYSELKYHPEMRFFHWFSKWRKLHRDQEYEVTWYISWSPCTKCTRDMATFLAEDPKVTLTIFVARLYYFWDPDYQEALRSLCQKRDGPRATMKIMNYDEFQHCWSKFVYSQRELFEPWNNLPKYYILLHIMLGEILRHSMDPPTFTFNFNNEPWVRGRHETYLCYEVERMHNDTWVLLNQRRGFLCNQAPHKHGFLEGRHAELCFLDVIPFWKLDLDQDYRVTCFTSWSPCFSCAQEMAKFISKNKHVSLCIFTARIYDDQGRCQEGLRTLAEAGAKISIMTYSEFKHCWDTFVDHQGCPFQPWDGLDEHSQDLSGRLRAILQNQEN
#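 HeLa cells stably expressing Vif and C-terminally eYFP-tagged A3G, seeded overnight at 37 deg C, then exposed to compound by pintool overnight at 37 deg C. Rise in yellow fluorescence (Ex 488/Em 500-530, Acumen) marks blocked Vif-driven A3G degradation.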
# Vif-APOBEC3F blk = qHTS for Inhibitors of Vif-A3F Interactions: qHTS. 0.2% of 390,000 active. HeLa A3F-eYFP + Vif (tagged APOBEC3F with the HIV-1 protein that degrades it), YFP fluorescence increase. Potency, µM (doses to about 46.1 µM), without a hit: at the highest dose activity, negative = active; note: potency is the fitted concentration of half-maximal effect; % of control where 0% means no effect; nearly all actives have a fitted effect of over 65% in size
#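 HeLa cells stably expressing Vif plus C-terminally eYFP-tagged A3F were seeded, incubated overnight at 37 deg C, dosed with compound, incubated overnight again at 37 deg C. Yellow fluorescence (Ex 488/Em 500-530) reported blocked Vif-mediated A3F-eYFP degradation.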
# uPA surface inh = qHTS for Inhibitors of Cell Surface uPA Generation | cell surface uPA generation assay, qHTS | Potency, µM (doses to about 38.3 µM), for inactives: top-dose activity change, negative = inhibition, most hits filed as inhibitors | 0.31% of 330,000 active | AID 540303, 2011; active = well fitted inhibition curve with a large enough effect; inconclusive = small, poorly fitted or top-dose-only effect; inactive = no such curve, though single readings can be large or run the other way; tested in mouse RAW 264.7 cells; note: potency is the fitted concentration of half-maximal effect; % is set by controls: 0 for no effect and ±100 for the full control effect; nearly all actives have a fitted effect of over 55% in size
# MBNL1-CUG inh = qHTS Assay for Inhibitors of MBNL1-poly(CUG) RNA binding; 0.036% of 280,000 active; Potency, µM (highest dose often 57.5 µM), inactives show at the top dose activity change, negative = inhibition, usual class: inhibitors; TR-FRET MBNL1-His/biotin-(CUG)12 binding, 665/545 ratio; active = well fitted inhibition curve with a large enough effect in the signal ratio, with a control signal flat, not every such curve was filed as active; inconclusive = small, poorly fitted or top-dose-only effect, or effect the other way, or a change in a side signal; inactive = no such curve, though single readings can be large or run the other way; the % refers to the signal ratio; note: potency is the fitted concentration of half-maximal effect; % is set by controls: 0 for no effect and ±100 for the full control effect
# Target sequence (Q9NR56 whole entry, looked up): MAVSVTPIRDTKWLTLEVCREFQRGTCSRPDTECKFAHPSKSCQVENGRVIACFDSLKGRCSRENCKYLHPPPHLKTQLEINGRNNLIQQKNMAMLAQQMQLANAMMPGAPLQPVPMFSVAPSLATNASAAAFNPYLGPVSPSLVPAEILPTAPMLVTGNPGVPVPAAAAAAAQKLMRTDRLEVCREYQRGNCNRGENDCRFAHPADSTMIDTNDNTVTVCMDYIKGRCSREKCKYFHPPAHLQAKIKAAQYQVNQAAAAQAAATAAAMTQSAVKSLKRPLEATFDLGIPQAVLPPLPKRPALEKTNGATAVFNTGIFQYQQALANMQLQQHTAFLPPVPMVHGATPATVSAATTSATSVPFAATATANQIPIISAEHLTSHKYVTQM
#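 TR-FRET readout: Ex 340 nm, 665/545 nm emission ratio, normalized to buffer-only (basal) and MBNL1-(CUG)12 controls. Complex of MBNL1-His with Biotin-(CUG)12, compounds 92 nM–58 uM, incubated 60 min at room temperature.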
# * hit, by the source's call; ? = inconclusive; / = not tested or not shown; [ ] = dose if it differs, or a comment. Unless noted, calls come from the whole dose curve; as a rule, active = well fitted curve in the direction sought with a large enough effect; inconclusive = small, poorly fitted or top-dose-only effect, or another doubt; inactive = no such curve, though single readings can be large; an effect the other way counts as inactive or inconclusive.
SMILES,TCR activator,BCR signal inh,Vif-APOBEC3G blk,Vif-APOBEC3F blk,uPA surface inh,MBNL1-CUG inh
Cc1ccc(NC(=S)NNC(=S)Nc2ccc(C)cc2C)cc1,5%,18µM*,?,-24%,0%,-3%
O=C(N/N=C/c1cccc2nccnc12)c1ccccc1O,5%,?,-8%,-15%,-1%,/
CCS(=O)(=O)N1N=C(c2cccc(NS(C)(=O)=O)c2)CC1c1ccc(C)cc1 (stereo not given),-3%,3%,?,11µM*,1%,3%
O=C(Nc1nc(-c2ccccn2)cs1)c1cc(S(=O)(=O)N2CCOCC2)ccc1F,1%,3%,0%,-13%,10µM*,/
CCOc1ccc(CNC(=O)c2ccc(NC(=O)c3nsc4ccccc34)cc2)cc1,/,/,10%,0%,/,/
O=C(NCc1cccc(F)c1)c1cccc2c1C(=O)c1ccc(N3CCCC3)cc1S2(=O)=O,0%,?,?,?,-13%,/
Cc1cc(N2CCN(c3ccc([N+](=O)[O-])c4cccnc34)CC2)c2ccccc2n1,-3%[46.1 µM],-11%,?,3.5µM*,10%,/
COc1cc(N=Nc2ccc3ccccc3c2)ccc1O,3%,-23%,-18%,-11%,3.2µM*,15%
Cc1cnc2ccccc2c1/C=C/c1ccc(N)cc1,/,/,-19%,/,/,/
CC(C)c1cccc(NC(=O)COC(=O)c2ccccc2OCc2cccc(Br)c2)c1,/,/,2%,/,/,/
COc1ccc(N/C=C/C(=O)c2sc(-c3ccccc3)nc2C)cc1,8%,?,11µM*,-11%,-11%,7%
Cc1cc2ccccc2cn1,/,/,3%,/,/,/
O=C(NCCO)c1ccc2c3n(nc2c1)-c1ccccc1CO3,-3%,?,1%,0%,2.8µM*,?
Cc1cc(-c2ccccc2)nc(N/N=C/c2ccccc2F)n1,2%,?,-7%,22µM*,-9%,10%
Cc1sc2ccccc2[n+]1CCCCBr,/,/,5%,/,/,/
COc1ccccc1NC1=C(NC(C)=O)C(=O)c2ccccc2C1=O,6%,?,-14%,-12%,13µM*,?
COc1ccc(C(C#N)=Cc2ccccc2OC)cc1,/,/,-31%,-6%,/,/
COc1ccc2cc(-c3ccsc3)ncc2c1,0%,?,-3%,4%,8.9µM*,/
CCSC1=NSC2=NC(=O)/C(=C\c3coc4ccccc4c3=O)C(=N)N12,-4%[46.1 µM],?,?,25µM*,2%,/
S=C(NC1CCCCC1)N(CCc1ccccc1)CCc1ccccc1,4%[46.1 µM],8%,-1%,7.1µM*,-44%,-16%
CC[n+]1ccc(/C=C2\Sc3ccccc3N2CCCS(=O)(=O)[O-])c2ccccc21,2%,?,?,3.5µM*,-4%,?
O=C(C[n+]1ccncc1)c1cccc([N+](=O)[O-])c1,/,/,2%,/,/,/
Cc1ccc(NC(=O)Nc2csc3c2CCCC3)c(C)c1,/,/,-2%,5%,/,/
CCn1c2ccccc2c2cc(NC(=O)c3cc(OC)cc(OC)c3)ccc21,1%[46.1 µM],?,?,-29%,2.2µM*,-9%
CCOC(=O)N1CCN(c2c(NCc3ccc(Cl)cc3)c(=O)c2=O)CC1,-1%,?,?,-4%,2.8µM*,-5%
SMILES,TCR activator,BCR signal inh,Vif-APOBEC3G blk,Vif-APOBEC3F blk,uPA surface inh,MBNL1-CUG inh
COc1ccc(-c2noc(CSc3nc(N)c(-c4ccccc4)c(=O)[nH]3)n2)cc1OC,5%,21µM*,-3%,/,-5%,-4%
COc1cc2c(NC3CCN(C(C)C)CC3)nc(N3CCCN(C)CC3)nc2cc1OCCCN1CCCC1,/,/,-3%,/,/,/
COc1cc(N2CCCC2)c(OC)cc1/C=C(/C#N)c1ccc(F)cc1,-2%[46.1 µM],?,10µM*,10µM*,6%,-14%
CCOc1ccc(C(=O)C(CCC(CN(C)C)C(=O)c2ccc(OCC)cc2)CN(C)C)cc1 (stereo not given),-2%[46.1 µM],?,?,1%,1.1µM*,/
Nc1ncnc2c1ncn2[C@@H]1O[C@H](CNCc2ccc(OCc3ccccc3)cc2)[C@@H](O)[C@H]1O,-3%,1%,22µM*,-13%,-21%,/
CCc1ccc2nc3n[nH]c(N)c3cc2c1,3%,13µM*,-28%,-1%,-13%,?
CC(=O)Nc1cc([N+](=O)[O-])cc(NC(C)=O)c1NC(C)=O,/,/,2%,/,/,/
Nc1nc(N)c2c(OCc3ccc(C(F)(F)F)cc3)cccc2n1,/,/,5%,/,/,/
O=[N+]([O-])c1ccc(/C=C/c2cc(Cl)nc3ccccc23)cc1,/,/,0%,/,/,/
COc1cccc(-c2ccc3c(N)c(C(=O)c4ccc(Cl)cc4)sc3n2)c1,/,/,10µM*,?,/,/
c1ccc2c(c1)ncc1cccn12,1%,-6%,1%,-2%,-4%,?
C[n+]1ccccc1/C=C1\Sc2ccccc2N1CCO,/,4%,-15%,-12%,2%,?
COc1ccc(NS(=O)(=O)c2cccc(NC(=O)c3ccc(Cl)nc3)c2)cc1,3%,?,-12%,3%,-11%,-4%
Cc1cnc(/C=C/c2ccc(N(C)C)cc2)cn1,/,/,5%,/,/,/
COc1cc(C(=O)NCc2cc(C)nc3ccccc23)cc(OC)c1OC,3%,?,-6%,-20%,0%,2%
CCCCCCNC(=O)C(C#N)c1nc2ccccc2nc1N1CCCC1 (stereo not given),2%,21%,-2%,-7%,9%,2%
CCOC(=O)N1CCN(/[N+]([O-])=N/Oc2ccc(C(F)(F)F)cc2[N+](=O)[O-])CC1,/,/,1%,/,/,/
COC(=O)c1sccc1NC(=S)Nc1cc(C)cc(C)c1,-7%[46.1 µM],-8%,1%,25µM*,-1%,3%
COc1ccc(Cl)c(Cn2cnc3c(cnn3C(C)(C)C)c2=O)c1F,/,/,-1%,/,/,/
CCC[C@H]1COCCS(=O)(=O)N1Cc1cccc(F)c1,/,/,0%,/,/,/
CC(C)CCOc1ccc(CC(=O)NO)cc1,/,/,2%,/,/,/
CCCCCCc1cc2cc(-c3nnc(-c4ccccc4OC)o3)c(=O)oc2cc1O,-2%,?,13µM*,?,-6%,-4%
O=[N+]([O-])c1ccc(N/N=C/c2c[nH]c3ccccc23)cc1,4%,22%,7.9µM*,13µM*,-8%,?

# Bioassay records (PubChem)
